# Measured values: PubChem BioAssay AID1159580 (chemical genetic matrix, 2015)
# Where “and” joins values, the source holds several entries; their conditions need not be identical. Equal values may be shown once. Out of some 5,500 compounds screened, about 2,000 (36%) were called active. About 18% were inconclusive and are not listed. Cut-off read from the data, not from the text of the source: active = normalized growth mostly below about 0.91 (no sharp cut-off); inconclusive = no clear call, values can overlap the other calls; inactive = mostly above about 0.92. Some of the results follow. The source holds several records for some structures; these can differ, active in one and inactive in another.
# Assay: chemical genetic growth profiling, strain panel (AID 1159580);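 note: tested at 20 µM; growth read once vehicle control cultures reached saturation at 30 °C; 1 = growth at the plate median or of vehicle wells; lower values mean less growth of the strain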
# Settings: growth OD
smiles,measurement,setting,value
Cc1cc2c(C(C)C)c(O)c(O)c(C=O)c2c(O)c1-c1c(C)cc2c(C(C)C)c(O)c(O)c(C=O)c2c1O,normalized growth,"S. cerevisiae deletion strains, locus YJR066W, strain TOR1, stronger effect = lower value",0.993 (inactive)
same,normalized growth,"S. cerevisiae deletion strains, locus YJR075W, strain HOC1, stronger effect = lower value",0.907 (inactive)
same,normalized growth,"S. cerevisiae deletion strains, locus YKL009W, strain mrt4, stronger effect = lower value",1.52 [resistant] (active)
same,normalized growth,"S. cerevisiae deletion strains, locus YKL068W, stronger effect = lower value",1.04 (inactive)
same,normalized growth,"S. cerevisiae deletion strains, locus YKL085W, strain MDH1 (second series), stronger effect = lower value",1.08 [resistant] (active) and 1.1 [resistant] (active)
same,normalized growth,"S. cerevisiae deletion strains, locus YKL085W, strain MDH1, stronger effect = lower value",1.08 [resistant] (active) and 1.1 [resistant] (active)
same,normalized growth,"S. cerevisiae deletion strains, locus YKL160W, strain elf1, stronger effect = lower value",0.832 (active) and 0.809 (active)
same,normalized growth,"S. cerevisiae deletion strains, locus YKL190W, strain CNB1, stronger effect = lower value",0.663 (active) and 0.868 (active)
same,normalized growth,"S. cerevisiae deletion strains, locus YKR001C, strain vps1, stronger effect = lower value",0.486 (active) and 0.887 (active)
same,normalized growth,"S. cerevisiae deletion strains, locus YKR026C, strain gcn3, stronger effect = lower value",0.888 (active) and 0.949 (inactive)
same,normalized growth,"S. cerevisiae deletion strains, locus YKR091W, strain srl3, stronger effect = lower value",0.935 (inactive) and 0.943 (inactive)
same,normalized growth,"S. cerevisiae deletion strains, locus YLL001W, strain dnm1, stronger effect = lower value",0.724 (active) and 0.801 (active)
same,normalized growth,"S. cerevisiae deletion strains, locus YLL026W, stronger effect = lower value",0.904 (active) and 0.838 (active)
same,normalized growth,"S. cerevisiae deletion strains, locus YLL041C, strain sdh2, stronger effect = lower value",0.92 (active) and 0.959 (inactive)
same,normalized growth,"S. cerevisiae deletion strains, locus YLR027C, strain aat2, stronger effect = lower value",0.78 (active) and 0.81 (active)
same,normalized growth,"S. cerevisiae deletion strains, locus YLR039C, strain RIC1, stronger effect = lower value",0.202 (active) and 0.679 (inactive)
same,normalized growth,"S. cerevisiae deletion strains, locus YLR058C, strain SHM2, stronger effect = lower value",0.685 (active) and 0.764 (active)
same,normalized growth,"S. cerevisiae deletion strains, locus YLR102C, strain apc9, stronger effect = lower value",0.992 (inactive) and 1.01 (inactive)
same,normalized growth,"S. cerevisiae deletion strains, locus YLR113W, strain HOG1, stronger effect = lower value",0.952 (inactive)
same,normalized growth,"S. cerevisiae deletion strains, locus YLR221C, strain rsa3, stronger effect = lower value",0.751 (active) and 0.818 (active)
same,normalized growth,"S. cerevisiae deletion strains, locus YLR258W, strain gsy2, stronger effect = lower value",0.855 (active) and 0.839 (active)
same,normalized growth,"S. cerevisiae deletion strains, locus YLR262C, strain YPT6 (second series), stronger effect = lower value",0.216 (active) and 0.179 (active)
same,normalized growth,"S. cerevisiae deletion strains, locus YLR262C, strain YPT6, stronger effect = lower value",0.207 (active) and 0.653 (inactive)
same,normalized growth,"S. cerevisiae deletion strains, locus YLR268W, strain sec22, stronger effect = lower value",0.599 (active) and 0.847 (active)
same,normalized growth,"S. cerevisiae deletion strains, locus YLR320W, strain mms22, stronger effect = lower value",0.684 (active) and 0.651 (active)
same,normalized growth,"S. cerevisiae deletion strains, locus YLR330W, strain CHS5, stronger effect = lower value",0.675 (active) and 0.883 (active)
same,normalized growth,"S. cerevisiae deletion strains, locus YLR342W, strain FKS1 (second series), stronger effect = lower value",0.545 (active) and 0.811 (inactive)
same,normalized growth,"S. cerevisiae deletion strains, locus YLR342W, strain FKS1, stronger effect = lower value",0.675 (active) and 0.786 (active)
same,normalized growth,"S. cerevisiae deletion strains, locus YLR357W, strain rsc2, stronger effect = lower value",0.649 (active) and 0.719 (active)
same,normalized growth,"S. cerevisiae deletion strains, locus YLR370C, strain arc18, stronger effect = lower value",0.687 (active) and 0.765 (active)
same,normalized growth,"S. cerevisiae deletion strains, locus YLR371W, strain rom2, stronger effect = lower value",0.708 (active) and 0.956 (inactive)
same,normalized growth,"S. cerevisiae deletion strains, locus YLR384C, strain iki3, stronger effect = lower value",0.809 (active) and 0.889 (active)
same,normalized growth,"S. cerevisiae deletion strains, locus YLR418C, strain cdc73, stronger effect = lower value",0.486 (active) and 0.903 (inactive)
same,normalized growth,"S. cerevisiae deletion strains, locus YML016C, strain PPZ1, stronger effect = lower value",0.73 (active) and 0.831 (active)
same,normalized growth,"S. cerevisiae deletion strains, locus YML032C, strain rad52, stronger effect = lower value",0.855 (active) and 0.958 (inactive)
same,normalized growth,"S. cerevisiae deletion strains, locus YML120C, strain ndi1, stronger effect = lower value",0.721 (active) and 0.719 (active)
same,normalized growth,"S. cerevisiae deletion strains, locus YML124C, strain tub3, stronger effect = lower value",0.928 (active) and 0.994 (inactive)
same,normalized growth,"S. cerevisiae deletion strains, locus YMR058W, strain fet3, stronger effect = lower value",0.101 (active) and 0.125 (active)
same,normalized growth,"S. cerevisiae deletion strains, locus YMR078C, strain ctf18, stronger effect = lower value",0.974 (inactive) and 0.987 (inactive)
same,normalized growth,"S. cerevisiae deletion strains, locus YMR125W, strain sto1, stronger effect = lower value",0.824 (active) and 0.908 (inactive)
same,normalized growth,"S. cerevisiae deletion strains, locus YMR129W, stronger effect = lower value",0.878 (active) and 0.941 (inactive)
same,normalized growth,"S. cerevisiae deletion strains, locus YMR205C, strain PFK2, stronger effect = lower value",0.63 (active) and 0.655 (active)
same,normalized growth,"S. cerevisiae deletion strains, locus YMR223W, strain ubp8, stronger effect = lower value",0.796 (active) and 0.898 (active)
same,normalized growth,"S. cerevisiae deletion strains, locus YMR231W, strain pep5, stronger effect = lower value",0.434 (active) and 0.295 (active)
same,normalized growth,"S. cerevisiae deletion strains, locus YMR307W, strain GAS1, stronger effect = lower value",0.354 (active) and 0.699 (inactive)
same,normalized growth,"S. cerevisiae deletion strains, locus YNL067W, strain RPL9B, stronger effect = lower value",0.773 (active) and 0.808 (active)
same,normalized growth,"S. cerevisiae deletion strains, locus YNL071W, strain lat1, stronger effect = lower value",0.86 (active) and 0.835 (active)
same,normalized growth,"S. cerevisiae deletion strains, locus YNL128W, strain TEP1, stronger effect = lower value",0.56 (active) and 0.883 (inactive)
same,normalized growth,"S. cerevisiae deletion strains, locus YNL153C, strain GIM3, stronger effect = lower value",0.742 (active) and 0.767 (active)
same,normalized growth,"S. cerevisiae deletion strains, locus YNL183C, strain NPR1, stronger effect = lower value",0.984 (inactive)
same,normalized growth,"S. cerevisiae deletion strains, locus YNL209W, strain ssb2, stronger effect = lower value",0.527 (active) and 0.542 (active)
same,normalized growth,"S. cerevisiae deletion strains, locus YNL233W, strain BNI4, stronger effect = lower value",0.796 (active) and 0.835 (active)
same,normalized growth,"S. cerevisiae deletion strains, locus YNL248C, strain rpa49, stronger effect = lower value",0.892 (inactive) and 0.886 (active)
same,normalized growth,"S. cerevisiae deletion strains, locus YNL250W, strain rad50, stronger effect = lower value",0.961 (inactive) and 0.957 (inactive)
same,normalized growth,"S. cerevisiae deletion strains, locus YNL271C, strain bni1, stronger effect = lower value",0.969 (inactive) and 0.96 (inactive)
same,normalized growth,"S. cerevisiae deletion strains, locus YNL298W, strain CLA4, stronger effect = lower value",0.959 (inactive) and 0.985 (inactive)
same,normalized growth,"S. cerevisiae deletion strains, locus YNL307C, strain MCK1, stronger effect = lower value",0.804 (active) and 0.984 (inactive)
same,normalized growth,"S. cerevisiae deletion strains, locus YNL322C, strain KRE1 (second series), stronger effect = lower value",0.875 (active) and 0.9 (active)
same,normalized growth,"S. cerevisiae deletion strains, locus YNL322C, strain KRE1, stronger effect = lower value",0.832 (active)
same,normalized growth,"S. cerevisiae deletion strains, locus YNR049C, strain mso1, stronger effect = lower value",0.854 (active) and 0.889 (active)
same,normalized growth,"S. cerevisiae deletion strains, locus YNR052C, strain pop2, stronger effect = lower value",0.679 (active) and 0.959 (inactive)
same,normalized growth,"S. cerevisiae deletion strains, locus YOL006C, strain TOP1, stronger effect = lower value",0.436 (active)
same,normalized growth,"S. cerevisiae deletion strains, locus YOL012C, strain htz1",0.315 (inactive) and 0.44 (inactive)
same,normalized growth,"S. cerevisiae deletion strains, locus YOL147C, strain pex11, stronger effect = lower value",0.872 (active) and 0.991 (inactive)
same,normalized growth,"S. cerevisiae deletion strains, locus YOR001W, strain rrp6, stronger effect = lower value",0.764 (active) and 0.819 (active)
same,normalized growth,"S. cerevisiae deletion strains, locus YOR061W, strain CKA2, stronger effect = lower value",0.653 (active) and 0.79 (active)
same,normalized growth,"S. cerevisiae deletion strains, locus YOR069W, strain VPS5, stronger effect = lower value",0.799 (active) and 0.9 (active)
same,normalized growth,"S. cerevisiae deletion strains, locus YOR070C, strain gyp1, stronger effect = lower value",0.893 (active) and 0.784 (active)
same,normalized growth,"S. cerevisiae deletion strains, locus YOR080W, strain dia2, stronger effect = lower value",0.755 (active) and 0.812 (active)
same,normalized growth,"S. cerevisiae deletion strains, locus YOR083W, strain WHI5, stronger effect = lower value",0.806 (active) and 0.808 (active)
same,normalized growth,"S. cerevisiae deletion strains, locus YOR106W, strain vam3, stronger effect = lower value",0.537 (active) and 0.567 (active)
same,normalized growth,"S. cerevisiae deletion strains, locus YOR136W, strain idh2, stronger effect = lower value",0.969 (inactive) and 0.986 (inactive)
same,normalized growth,"S. cerevisiae deletion strains, locus YOR144C, strain elg1, stronger effect = lower value",0.859 (active) and 0.978 (inactive)
same,normalized growth,"S. cerevisiae deletion strains, locus YOR184W, strain ser1, stronger effect = lower value",0.664 (active) and 0.912 (inactive)
same,normalized growth,"S. cerevisiae deletion strains, locus YOR231W, strain MKK1, stronger effect = lower value",1.01 (inactive)
same,normalized growth,"S. cerevisiae deletion strains, locus YOR265W, strain rbl2, stronger effect = lower value",0.808 (active) and 0.842 (active)
same,normalized growth,"S. cerevisiae deletion strains, locus YOR270C, strain vph1, stronger effect = lower value",0.231 (active) and 0.311 (active)
same,normalized growth,"S. cerevisiae deletion strains, locus YOR290C, strain snf2, stronger effect = lower value",0.525 (active) and 0.627 (active)
same,normalized growth,"S. cerevisiae deletion strains, locus YOR316C, strain cot1, stronger effect = lower value",0.967 (inactive) and 1 (inactive)
same,normalized growth,"S. cerevisiae deletion strains, locus YPL051W, strain arl3, stronger effect = lower value",0.51 (active) and 0.436 (active)
same,normalized growth,"S. cerevisiae deletion strains, locus YPL078C, strain atp4, stronger effect = lower value",0.715 (active) and 0.778 (active)
same,normalized growth,"S. cerevisiae deletion strains, locus YPL106C, strain sse1, stronger effect = lower value",0.798 (active) and 0.905 (inactive)
same,normalized growth,"S. cerevisiae deletion strains, locus YPL240C, strain hsp82, stronger effect = lower value",0.846 (active) and 0.936 (inactive)
same,normalized growth,"S. cerevisiae deletion strains, locus YPL241C, strain CIN2, stronger effect = lower value",0.912 (active) and 0.957 (inactive)
same,normalized growth,"S. cerevisiae deletion strains, locus YPL256C, strain CLN2, stronger effect = lower value",0.973 (inactive)
same,normalized growth,"S. cerevisiae deletion strains, locus YPR119W, strain clb2, stronger effect = lower value",0.983 (inactive) and 1.02 (inactive)
same,normalized growth,"S. cerevisiae deletion strains, locus YPR141C, strain kar3, stronger effect = lower value",0.984 (inactive) and 0.991 (inactive)
same,normalized growth,"S. cerevisiae deletion strains, locus YPR163C, strain tif3, stronger effect = lower value",0.932 (inactive) and 1.02 (inactive)
same,normalized growth,"S. cerevisiae deletion strains, locus YPR167C, strain met16, stronger effect = lower value",0.842 (active) and 0.958 (inactive)
same,normalized growth,"S. cerevisiae deletion strains, strain wtn01, stronger effect = lower value",0.86 (active) and 0.906 (inactive)
same,normalized growth,"S. cerevisiae strains, strain wild type, stronger effect = lower value",0.809 (active)
